HepG2 tox: qHTS for Inhibitors of TGF-b: Cytotox Counterscreen; Potency, µM (doses to about 46.1 µM), inactives show top-dose activity change, negative = cytotoxicity, hits mostly cytotoxic; actives 0.76% (n = 410,000); AID 588856, 2011; HepG2 CAGA-GFP viability, ATP luminescence, 18 h
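CellTiter-Glo luminescence gave cytotoxicity after 18 hours at 37 degrees C. The cells were HepG2 CAGA-GFP in 1% FBS DMEM, stimulated with 500 pg/mL TGF-beta after compound addition. %Activity was normalised to no-cell wells (complete cell-killing) and DMSO (no toxicity), and curves were fitted and classified.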
DT40 TDP1 no CPT: qHTS for Inhibitors of human tyrosyl-DNA phosphodiesterase 1 (TDP1): qHTS in cells in absence of CPT | DT40 Tdp1-/- hTDP1 cells, no CPT, ATP luminescence, 48 h | Potency, µM (top dose mostly 46.2 µM), for inactives: at the top dose activity change, negative = growth inhibition, hits mostly inhibitors | actives 15% (n = 420,000); further: on the % scale 0 is the no-effect control and ±100 the full control effect; nearly all actives have a fitted effect of over 55% in size
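Chicken DT40 Tdp1-/- cells stably complemented with human TDP1 were seeded at 400 cells/well with DMSO in place of 20 nM camptothecin. After compound pinning, cells grew at least 48 hr at 37 °C; viability read by CellTiter-Glo luminescence.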
ATXN viability: Viability Counterscreen for Primary qHTS for Inhibitors of ATXN expression. Potency, µM (top dose mostly 56.7 µM), hits mostly cytotoxic. S2 cells (HEK-293 line with an ATXN2-luciferase reporter) viability, CellTiter-Fluor protease fluorescence, 24 h. AID 651635, 2014. actives 0.49% (n = 400,000); further: nearly all actives have a fitted effect of over 40% in size
TGFb SMAD3 inh: qHTS for Inhibitors of TGF-b. AID 588855, 2011. actives 1.2% (n = 410,000). Potency, µM (highest dose often 46.1 µM), inactives show at the top dose activity, negative = inhibition, hits mostly inhibitors. HepG2 CAGA-GFP TGF-b/SMAD3 reporter, GFP fluorescence, 18 h; TGF-beta stimulated, 500 pg/mL final; further: on the % scale 0 is the no-effect control and ±100 the full control effect; nearly all actives have a fitted effect of over 65% in size
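First, reporter cells (HEPG2 CAGA-GFP) rested 2 h at 37 degrees C. Next, compounds were pinned in and TGF-beta added to 500 pg/mL final. After 18 h, GFP was imaged per cell and summed per well.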
ATXN2 expr inh: Primary qHTS for Inhibitors of ATXN expression. AID 1745845, 2022. Potency, µM (top dose mostly 57 µM), for inactives: at the top dose activity change, negative = inhibition, hits mostly inhibitors. HEK-293 ATXN2-luciferase reporter, luminescence, 24 h. actives 0.72% (n = 360,000); further: on the % scale 0 is the no-effect control and ±100 the full control effect; nearly all actives have a fitted effect of over 55% in size
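qHTS (up to 57 uM final) was run with 24 h compound exposure of reporter cells at 37 °C. Each well was multiplexed: SteadyGlo luminescence measured ATXN2-luciferase expression after a fluorogenic Gly-Phe-AFC viability readout (25 uM final).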
DT40 TDP1 CPT: qHTS for Inhibitors of human tyrosyl-DNA phosphodiesterase 1 (TDP1): qHTS in cells in presence of CPT. chicken DT40 Tdp1-/-;hTDP1 cells + 20 nM CPT, ATP luminescence, 48 h. Potency, µM (series often up to 46.2 µM), without a hit: top-dose activity change, negative = growth inhibition, hits mostly inhibitors. actives 12% (n = 420,000). AID 686979, 2013; further: on the % scale 0 is the no-effect control and ±100 the full control effect; nearly all actives have a fitted effect of over 55% in size
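Cell growth measured by CellTiter-Glo luminescence after a minimum 48 h, 37 C compound exposure with 20 nM CPT in Tdp1-knockout DT40 cells stably expressing hTDP1, seeded 400/well; qHTS titration format.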
The depositor's hits bear a star; [ ] = remark or other dose. The list is not random: actives were taken first. Their share in the collection is about 17%. The call rests on the fitted dose curve; in most records, active means well fitted curve in the direction sought with a large enough effect; inconclusive means small, poorly fitted or top-dose-only effect, or another doubt; inactive means no such curve, though single readings can be large; an effect the other way counts as inactive or inconclusive. Potency means the concentration at half of the fitted maximal effect.

How did COc1ccc(CNC(=O)Cn2c(SCC(=O)Nc3ccc(C)c(C)c3)nc3ccccc32)cc1 do in these assays?
HepG2 tox: -21%; DT40 TDP1 no CPT: 4.6µM*; ATXN viability: inactive; TGFb SMAD3 inh: 16%; ATXN2 expr inh: -1%; DT40 TDP1 CPT: inconclusive

Results for O=[N+]([O-])c1cccc(NP(=O)(N2CC2)N2CC2)c1 ?
HepG2 tox: 11%; DT40 TDP1 no CPT: 6.5µM*; ATXN viability: inactive; TGFb SMAD3 inh: 8%; ATXN2 expr inh: inconclusive; DT40 TDP1 CPT: 2.1µM*

What do the screens show for `O=C(Cn1c(=O)n(CC2CCC(C(=O)NCCc3ccccc3)CC2)c(=O)c2ccccc21)Nc1cccc(F)c1` (configuration not stated)?
HepG2 tox: -10%; DT40 TDP1 no CPT: inconclusive; ATXN viability: inactive; TGFb SMAD3 inh: inconclusive; ATXN2 expr inh: 4%; DT40 TDP1 CPT: inconclusive

Results for COc1ccc(CCn2c(NN=C3CCCCC3)nc3c2c(=O)[nH]c(=O)n3C)cc1 ?
HepG2 tox: -2%; DT40 TDP1 no CPT: 16µM*; ATXN viability: inactive; TGFb SMAD3 inh: 10%; ATXN2 expr inh: 5%; DT40 TDP1 CPT: inconclusive

What do the screens show for `c1ccc(-c2nc(N3CCOCC3)s[n+]2-c2ccccc2)cc1`?
HepG2 tox: -13%; DT40 TDP1 no CPT: inconclusive; ATXN viability: inactive; TGFb SMAD3 inh: -7%; ATXN2 expr inh: 21%; DT40 TDP1 CPT: 15µM*

What do the screens show for `CN1C[C@H](CO)C=C2c3cccc4[nH]cc(c34)C[C@@H]21`?
ATXN viability: inactive

What do the screens show for `CC1CCCCN1C(=O)c1ccc(N2CC3CC(C2)c2cccc(=O)n2C3)c([N+](=O)[O-])c1` (configuration not stated)?
HepG2 tox: -27%; DT40 TDP1 no CPT: -26%; ATXN viability: inactive; TGFb SMAD3 inh: 3%; ATXN2 expr inh: 6%; DT40 TDP1 CPT: -15%

What do the screens show for `CC(=O)Oc1ccc(/C=C/c2cc(OC(C)=O)cc(OC(C)=O)c2)cc1`?
DT40 TDP1 no CPT: 12µM*; DT40 TDP1 CPT: inconclusive

What do the screens show for `COC(=O)c1cc2c(cn1)[nH]c1ccccc12`?
DT40 TDP1 no CPT: 0%; DT40 TDP1 CPT: 21%

What do the screens show for `CC1CCCC(=O)CCC/C=C/c2cc(O)cc(O)c2C(=O)O1` (configuration not stated)?
DT40 TDP1 no CPT: -15%; DT40 TDP1 CPT: 3%

Results for CC(=O)N(C)c1cccc(-c2ccnc3c(C(=O)c4cccs4)cnn23)c1 ?
ATXN2 expr inh: 76%

Results for O=C(COc1ccc(Cl)cc1)N(c1ccccc1Cl)C1CN2CCC1CC2 (configuration not stated) ?
HepG2 tox: -20%; DT40 TDP1 no CPT: 16µM*; ATXN viability: inactive; TGFb SMAD3 inh: inconclusive; ATXN2 expr inh: -24%; DT40 TDP1 CPT: 23µM*

How did C#C[C@]1(O)CC[C@H]2[C@@H]3CCC4=Cc5nc6nc7ccccc7n6cc5C[C@]4(C)[C@H]3CC[C@@]21C do in these assays?
HepG2 tox: -13%; DT40 TDP1 no CPT: 12µM*; ATXN viability: inactive; TGFb SMAD3 inh: 23%; ATXN2 expr inh: -7%; DT40 TDP1 CPT: inconclusive

How did COc1ccc(-c2n(-c3ccccn3)c3ccccc3[n+]2-c2ccccn2)cc1 do in these assays?
HepG2 tox: 9%; DT40 TDP1 no CPT: 13µM*; ATXN viability: inactive; TGFb SMAD3 inh: 11%; DT40 TDP1 CPT: 13µM*

What do the screens show for `CCN(CC)CCN1C(=O)CN=C(c2ccccc2F)c2cc(Cl)ccc21`?
DT40 TDP1 no CPT: 27µM*; ATXN viability: inactive; ATXN2 expr inh: -8%; DT40 TDP1 CPT: inconclusive

How did NNc1ccccc1 do in these assays?
DT40 TDP1 no CPT: 1%; ATXN viability: inactive; ATXN2 expr inh: 9%; DT40 TDP1 CPT: -13%

Results for COC(=O)C1=C(c2ccccc2)C[C@@H]2CC[C@H]1N2C(=O)NC(C)C ?
HepG2 tox: 5%; ATXN viability: inactive; TGFb SMAD3 inh: -1%; ATXN2 expr inh: -2%; DT40 TDP1 CPT: -16%

Results for CN(C(=O)CSc1nc2ccc(NC(=O)COc3ccc(Cl)cc3)cc2s1)c1ccccc1 ?
HepG2 tox: -23%; DT40 TDP1 no CPT: 10µM*; ATXN viability: inconclusive; TGFb SMAD3 inh: -24%; ATXN2 expr inh: inconclusive; DT40 TDP1 CPT: 13µM*

Results for CN(C(=O)Cc1ccc(Cl)c(Cl)c1)C(CN1CCCC1)c1cccc(N=C=S)c1 (configuration not stated) ?
DT40 TDP1 no CPT: 3.3µM*; DT40 TDP1 CPT: 5.2µM*

What do the screens show for `CS(=O)(=O)c1ccc(C(=O)C2C(=O)CCCC2=O)c([N+](=O)[O-])c1`?
DT40 TDP1 no CPT: inconclusive; ATXN viability: inactive; ATXN2 expr inh: 1%[116 µM]; DT40 TDP1 CPT: -30%[92.5 µM]

Results for C#CC1(O)CCC2C3CCC4=CC(=O)CCC4(C)C3CCC21C (configuration not stated) ?
ATXN2 expr inh: -10%

What do the screens show for `COP(=S)(OC)Oc1ccc(SC)c(C)c1`?
HepG2 tox: -13%; DT40 TDP1 no CPT: -12%; ATXN viability: inconclusive; TGFb SMAD3 inh: 8%; ATXN2 expr inh: -10%; DT40 TDP1 CPT: -11%

How did Nc1ccc(CC(N)c2csc(Nc3ncccn3)n2)cc1 (configuration not stated) do in these assays?
HepG2 tox: -4%; DT40 TDP1 no CPT: 10µM*; ATXN viability: inactive; TGFb SMAD3 inh: -5%; ATXN2 expr inh: -24%; DT40 TDP1 CPT: 18µM*

Results for CCCCCCCCn1sccc1=O ?
HepG2 tox: -97%; DT40 TDP1 no CPT: 1.2µM*; TGFb SMAD3 inh: 5.6µM*; ATXN2 expr inh: 25µM*; DT40 TDP1 CPT: 0.73µM*
